Data reported in ChEMBL document CHEMBL4513216, “Probing the Open Global Health Chemical Diversity Library for Multistage-Active Starting Points for Next-Generation Antimalarials” (ACS Infect Dis, 2020).
Hit rate of the full screen: of about 69,000 compounds, about 8,600 (12%) showed an effect of 50% or more. What follows is part of a selection rich in strong results, with near analogues and random picks from the rest.

System: Plasmodium berghei
Assay: Screen against P. berghei liver stage (PbLuc), transformed with Luciferase, at 10uM
Type: functional, HepG2
Conditions: tested at 10 uM

Compound	INHIBITION [%]
Cc1nnc(C(C)N2CCc3[nH]c4ccccc4c3C2)o1 (stereo not drawn)	32
COc1c(CNCCNC(=O)c2cccc(C)c2)c(C)nn1C	33.8
O=C(NCc1cn2c(n1)CN(CC1CCOCC1)CC2)C1CCC1	60.2
CCOc1ccccc1C(=O)NCCC(O)c1ccoc1 (stereo not drawn)	85.5
CC1CCCN(Cc2coc(-c3cccc(F)c3)n2)C1 (stereo not drawn)	18.6
COc1cccc([C@H]2CN(C(=O)c3cc(C)on3)C[C@@H]2N)c1	23.5
Cc1ncc(CNCC(C)O)c2cc(C(=O)c3ccc(Br)cc3)oc12 (stereo not drawn)	50.5
CC(C)CC(=O)N1CC(=O)N(CCc2ccccc2)CC(O)C1 (stereo not drawn)	0.284
OCc1cc2ccccc2nc1N1CCCCC1	53.1
CC(C)N(CCC#N)C(=O)c1cnc(-c2ccc3c(c2)OCO3)s1	-73.9
CN(C)c1ccc(C(=O)Nc2ccn(CC(N)=O)n2)cn1	-15
Cc1ccc(NS(=O)(=O)c2ccc(C#N)cc2)c(CN(C)C)c1	-33.5
O=C(Cc1c[nH]c(=O)[nH]c1=O)N1CCC2(CCC(=O)N(C3CC3)C2)CC1	58.2
Cc1cnc(CC2COCCN(Cc3nccn3C)C2)cn1 (stereo not drawn)	44.1
O=C([C@@H]1CCCN1c1nccc(Nc2ccccc2)n1)N1CCCCC1	78.7
O=c1[nH]nc(CNCc2ccc(OC34CCCN(CC3)C4)cc2)[nH]1 (stereo not drawn)	21.085
CCc1cc(CN2CCCCC2c2ccc(F)cc2)on1 (stereo not drawn)	65.7
NC(=O)[C@@H]1CCCN1C(=O)c1cn(C/C=C/c2ccccc2)nn1	57.1
CCOc1ncccc1CNC(=O)c1cccc(C)n1	38.25
CC(=O)N1Cc2nc(C(=O)NCCc3cccnc3)oc2C1	70.7
CN1CCC(CCNC(=O)N2CCN(Cc3ccon3)CC2)CC1	23.5
CNC(=O)[C@@H]1CCO[C@@H]2CCN(Cc3ccsc3)C[C@H]21	31.1
O=C(Nc1ccc(I)cc1C(=O)NCCN1CCOCC1)c1ccco1	52.2

Compound	INHIBITION [%]
COCCC1COC2(CCN(C(=O)c3ccco3)CC2)C1 (stereo not drawn)	29.6
Cc1ccoc1C(=O)N1CCOCC2(CCN(c3ncccn3)C2)C1 (stereo not drawn)	-19.9
COCc1noc(-c2ccc(N(C)Cc3c(C)n[nH]c3C)nc2)n1	56.9
Cc1cc(C(=O)N2CC[C@@H]3CO[C@@H](CN4CCCC4)[C@@H]3C2)no1	23.3
CS(=O)(=O)c1ccc(Cl)c(C(=O)NCCC2=CCCCC2)c1	-19.2
CC(C)NC(=O)C1CN(C(=O)CCc2ccccc2)CC12CCOCC2 (stereo not drawn)	20.9
Cc1ccc(-c2nc(CN3CCC(C(=O)N(C)C)CC3)cs2)o1	39.5
Cc1nc2ccccc2nc1CN1CCc2c(nc(C3CC3)n2C)C1	-12.2
CCN1CCN(c2ccc(C(=O)NCc3cc(C)no3)cc2F)CC1	11.7
O=C(NCc1cn2cccnc2n1)C1CC(=O)N(Cc2ccccn2)C1 (stereo not drawn)	37.6
O=C(NC[C@H]1CCCO1)c1ccc(S(=O)(=O)N2C[C@H]3C[C@@H]2CN3)cc1	30.7
Cc1ccc(CCNc2ncnc3sc4c(c23)CCNC4)o1	-158
O=C(c1ccc[nH]1)N1CCc2c(COCC3CC3)cncc2C1	14.8
CN1CSC[C@H]1C(=O)N1CCC(Cc2ccccc2F)CC1	-40.6
N#CC1(NC(=O)c2c(F)ccc(OC(F)F)c2F)CCOCC1	-11.7
CC(C)C(NCc1ccc(Cn2cncn2)cc1)c1ccc(F)cn1 (stereo not drawn)	71.2
CN1C(=O)COc2ccc(C(=O)Cn3cnc4ccsc4c3=O)cc21	47.9
Cc1ccnc(OC[C@]23COC[C@H]2CN(C(=O)c2ncccn2)C3)n1	18.4
CCN(Cc1ccccn1)Cc1cc(Cl)ccc1OC	39.1
Cc1cc(C(=O)N2CCCC3(CN(C)C(=O)O3)C2)c2ccc(F)cc2n1 (stereo not drawn)	37.7
Cc1ccc(CNc2ccccc2-n2ccc(C)n2)nc1	40.5
CC(C)c1nccn1CCC(=O)N1CCCCC1c1ccn[nH]1 (stereo not drawn)	30.95
CCCC1CN(CCOc2ccccc2)C(=O)c2cccnc2O1 (stereo not drawn)	44.2

Compound	INHIBITION [%]
Cc1nn(CC(O)CN2CCc3ccccc3C2)c(=O)c2ccccc12 (stereo not drawn)	18.6
Cn1nc(C(=O)N2CCCCCC2)cc1NC(=O)c1ccccc1	26.4
O=C(C1CCOCC1)N1CCO[C@H]2[C@@H](OCC3CC3)CC[C@@H]21	-19.8
CSCCC(=O)N1CCCN(c2ccccc2C)CC1	34.1
Cc1nnc(CN(C)C2CCN(c3cccc(-c4cscn4)c3)CC2)o1	23.5
Cn1ccc(C(=O)NCc2ccc(N3CCCCC3)nc2)cc1=O	46.2
O=c1cc(Cn2cncn2)nc2n1CCCN(Cc1ccc(F)cc1)C2	22.5
CC(=O)N(CCc1ccccc1)CC(=O)NC(C)(C)C#N	59.7
Cc1ccc(S(=O)(=O)NC(=O)CCC(F)(F)F)cc1N(C)C	13.139
COCCCN(Cc1ccccn1)S(=O)(=O)N(C)C	32.8
Cn1nc(C2CCNC2)c2c(C(=O)NC3CC3)cc(C3CC3)nc21 (stereo not drawn)	45.8
COc1ccc(CN2CCn3cc(CNC(=O)CC4CC4)nc3C2)cc1	40.4
NC(=O)CS(=O)(=O)Cc1csc(-c2ccccc2)n1	46.6
CC1COCCN1Cc1nc(-c2ccc(Br)s2)no1 (stereo not drawn)	-50.8
Cc1ccc(N2CC[C@@H]3[C@@H]2CCN3Cc2ccsc2)nn1	51.2
Cc1cc(C2CCC2)nc(N2CCC3(CCCN(C)C3=O)C2)n1 (stereo not drawn)	-14.3
CCc1cccc(OCCCN(C)C(=O)CN2CCNC2=O)c1	17
Cc1cc(NC(=O)C(C)N2CCN(c3ccc(C#N)cc3F)CC2)no1 (stereo not drawn)	55
CC(=O)N1N=C(Cc2ccccc2)OC1C(=O)NCC(=O)OC(C)(C)C (stereo not drawn)	12.5
CCCN(CCC)CCNc1c(-c2ccccc2)c(=O)c1=O	49.5
Cc1ccccc1N1CCCN(C(=O)CN2C(=O)OC[C@@H]2C(C)C)CC1	23
COc1cc(N2C[C@H]3CCC[C@@H](CN(C)C)[C@H]3C2)ncn1	32.2
